IL-1B inflam inh – inflammasome signaling inhibition, IL-1 beta readout; THP-1 LPS/ATP IL-1B secretion, AlphaLISA, 16 h; hits give low values; activity change, % at 57.5 µM; 360,000 compounds, 4.7% hits; in the data active = activity change below about -50%; inconclusive = mostly about -30% to -49%
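THP-1 cells pretreated 1 hr with compounds (up to 57.5 uM final), then stimulated with LPS (250 ng/mL final) plus ATP (1.25 mM final); secreted IL-1B measured by AlphaLISA after 16 hr, decreased signal indicating inhibition.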
DT40 TDP1 no CPT – qHTS for Inhibitors of human tyrosyl-DNA phosphodiesterase 1 (TDP1): qHTS in cells in absence of CPT. AID 686978, 2013. Potency, µM (highest dose often 46.2 µM), for inactives: at the highest dose activity change, negative = growth inhibition, hits mostly inhibitors. DT40 Tdp1-/- hTDP1 cells, no CPT, ATP luminescence, 48 h. 420,000 compounds, 15% hits; also: potency is read from the fitted curve at half-maximal effect; nearly all actives have a fitted effect of over 55% in size
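Chicken DT40 Tdp1-/- cells complemented with human TDP1, screened without camptothecin (DMSO vehicle only), 400 cells/well. Compounds pin-transferred, cells incubated at 37 °C for at least 48 hr. Growth read as ATP-dependent luminescence (CellTiter-Glo, 30 min at RT).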
DT40 TDP1 CPT – growth inhibition of DT40 Tdp1-/-;hTDP1 cells with camptothecin (screen for TDP1 inhibitors); Potency, µM (highest dose often 46.2 µM), for inactives: at the highest dose activity change, negative = growth inhibition, most hits filed as inhibitors; 420,000 compounds, 12% hits; chicken DT40 Tdp1-/-;hTDP1 cells + 20 nM CPT, ATP luminescence, 48 h; also: potency is read from the fitted curve at half-maximal effect; nearly all actives have a fitted effect of over 55% in size
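Cell growth measured by CellTiter-Glo luminescence after a minimum 48 h, 37 C compound exposure with 20 nM CPT in Tdp1-knockout DT40 cells stably expressing hTDP1, seeded 400/well; qHTS titration format.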
HT1080-NT tox – kills 2HG-producing HT-1080-NT fibrosarcoma cells; HT-1080-NT fibrosarcoma viability, CellTiter-Glo ATP luminescence, 48 h; Potency, µM (top dose mostly 46.1 µM), without a hit: at the top dose activity, negative = less viability, usual class: cytotoxic; 360,000 compounds, 1.6% hits;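 also: NT is the 2HG producing partner of a matched IDH1 knockdown line; potency is read from the fitted curve at half-maximal effect; 0% = DMSO-treated cells and -100% = media-only wells without cells; nearly all actives have a fitted effect of over 55% in size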
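Compounds were tested in concentration-response format on HT-1080-NT cells for 48 hours at 37 degrees C. Cell viability came from CellTiter-Glo luminescence; curves were classified by r2, response magnitude and activity.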
ELG1 DNA repair – blocks ELG1-dependent DNA repair in HEK293T cells; HEK293T ELG1-luciferase reporter, luminescence, 16 h; DNA damage induced by 5-fluorouridine; Potency, µM (series often up to 46.1 µM), inactives show top-dose activity change, negative = inhibition, usual class: inhibitors; 330,000 compounds, 2.3% hits; AID 504467; also: potency is read from the fitted curve at half-maximal effect; nearly all actives have a fitted effect of over 55% in size
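Reporter activity after DNA damage by 5-fluorouridine is monitored. Compound-treated cells incubate 16 hr at 37 °C, then ONE-Glo is added for 30 min before luminescence reading.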
HT1080 IDH1KD tx – HT-1080 IDH1 knockdown cell toxicity (counter line); 360,000 compounds, 2% hits; Potency, µM (series often up to 46.1 µM), inactives show at the highest dose activity, negative = toxicity, hits mostly cytotoxic; AID 686971; HT-1080 IDH1 knockdown viability, ATP luminescence, 48 h;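 also: potency is read from the fitted curve at half-maximal effect; 0% = DMSO wells and -100% = cell-free medium wells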
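Knockdown cells (IDH1KD HT-1080) received compounds 2 h after plating at 750 cells/well and were kept 48 h at 37 °C in 5% FBS RPMI. A CellTiter-Glo luminescence read gave % activity for curve fitting.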
An asterisk follows results filed as active; ? = inconclusive; nt = no result given; [ ] = another dose, or the depositor's remark. Only some compounds are listed: those with a hit (about 19% of all), similar ones and a draw of the others. Unless noted, calls follow the shape of the dose curve; as a rule, active = well fitted curve in the direction sought with a large enough effect; inconclusive = small, poorly fitted or top-dose-only effect, or another doubt; inactive = no such curve, though single readings can be large; an effect the other way counts as inactive or inconclusive. Unless noted, % is scaled to controls: 0 for no effect and ±100 for the full control effect.

SMILES	IL-1B inflam inh	DT40 TDP1 no CPT	DT40 TDP1 CPT	HT1080-NT tox	ELG1 DNA repair	HT1080 IDH1KD tx
O=C(c1ccc2c(c1)N(Cc1cccc(F)c1)C(=O)c1ccccc1S2)N1CCCC1	nt	?	21µM*	nt	nt	nt
CCO[C@H]1OC(C(=O)N2CCOCC2)=C[C@@H](c2ccc(C(F)(F)F)cc2)[C@@H]1CCCO	-3	?	0.52µM*	12%	2%	1%
COc1ccc(CNS(=O)(=O)c2ccc3c(c2)CCN3C(=O)C2CCC2)cc1	15	?	?	5%	14%	0%
CCCCNC(=O)CSc1nc2cc3c(cc2c(=O)n1CCCC(=O)NCc1ccc2c(c1)OCO2)OCO3	nt	0%	-2%	nt	nt	nt
COc1cc(/C=C2\C(=O)ON=C2c2ccc(Cl)cc2)ccc1O	-95*	23µM*	16µM*	7%	nt	9%
CCc1cccc(NC(=O)COC(=O)C2COc3ccccc3O2)c1 (stereo not given)	6	-30%	-11%	1%	nt	-1%
CC(C)NC(=O)C1(C)CCN1C(=O)c1cccn1C (stereo not given)	15	1%	17%	21%	nt	4%
CC(=O)C(=Cc1cn(-c2ccccc2)nc1-c1ccccc1)C(C)=O	-7	?	23µM*	8%	15%	12%
CCCN(CCC)c1ccc(/C=C/c2sc3ccccc3[n+]2CCCCI)cc1	nt	0.32µM*	0.32µM*	nt	nt	nt
CCOC(=O)c1[nH]c(CN2CCN(c3ccc(OC)cc3)CC2)c(C(=O)OCC)c1C	20	13µM*	-23%	-22%	18µM*	?
CC(CNC(=O)c1sc2ncccc2c1-n1cccc1)c1ccccc1 (stereo not given)	nt	26µM*	?	nt	nt	nt
COc1ccccc1C(=O)N/C(=C/c1ccco1)C(=O)Nc1cccc(C(=O)O)c1	-21	11%	3%	-1%	10%	1%
O=C(NCc1cccc(OC(F)(F)F)c1)c1ccc2c(c1)S(=O)(=O)c1cc(Cl)ccc1C2=O	9	-1%	5%	0%	-6%	-1%
COc1ccc(CNC(=O)C2CCN(C(=O)Cc3ccccc3)CC2)cc1	4	-5%	1%	22%	1%	15%
COc1ccc(Nc2ccc(S(=O)(=O)N3CCCCC3)cc2[N+](=O)[O-])cc1	-27	16µM*	?	?	-14%	-27%
Cc1ccc(C(=O)Nc2cccc(NC(=O)c3ccc(C)c([N+](=O)[O-])c3)n2)cc1[N+](=O)[O-]	18	16µM*	?	9%	?	2%
O=C(CSc1ncn[nH]1)N1N=C2/C(=C/c3ccco3)CCCC2C1c1ccco1 (stereo not given)	-60*	?	?	?	3%	?
O=[N+]([O-])c1ccc(Cl)c(/C=N/Nc2nc(N3CCOCC3)nc(N3CCOCC3)n2)c1	2	-14%	-20%	2%	8%	7%
COc1ccc(OC)c(CCNC(=O)CCn2c(=O)c3cccn3c3cccnc32)c1	nt	16µM*	?	nt	nt	nt
CCc1cccc(NC(=O)Cn2c(=O)ccc3cc(S(=O)(=O)N4CCC(C)CC4)ccc32)c1	nt	16µM*	18µM*	nt	nt	nt
CC(=O)OCC=C1CCC2C3CCC4=CC(=O)CCC4(C)C3C(O)CC12C (stereo not given)	-7	12µM*	12µM*	3%	nt	-4%
CCCNS(=O)(=O)c1ccc2nc(NC(=O)c3ccc(F)cc3)sc2c1	nt	21µM*	8.2µM*	nt	nt	nt
COc1ccc(C(CC(=O)Nc2ccc(F)c(Cl)c2)N2Cc3ccccc3C2=O)cc1OC (stereo not given)	nt	15µM*	?	nt	nt	nt
O=C(Nc1ccccc1)C1CCCCN1S(=O)(=O)c1ccccc1 (stereo not given)	9	?	-9%	-8%	1%	-17%
CCc1ccccc1Nc1ncnc2c1cnn2-c1ccc(Cl)cc1	nt	?	16µM*	nt	nt	nt
SMILES	IL-1B inflam inh	DT40 TDP1 no CPT	DT40 TDP1 CPT	HT1080-NT tox	ELG1 DNA repair	HT1080 IDH1KD tx
Cn1c(CN2CCCCC2)nc2cc(NS(=O)(=O)c3ccc(Cl)cc3)ccc21	-16	-22%	?	-29%	10%	-14%
Cc1c(C(=O)NCc2ccccc2Cl)sc2nc(-c3ccc(F)cc3)cn12	nt	16µM*	?	nt	nt	nt
CCOC(=O)c1c(NC(=O)CC2Sc3ccc(C(F)(F)F)cc3NC2=O)sc(C)c1C (stereo not given)	4	?	?	8%	12%	24%
O=C(NCc1ccccc1)c1onc(CSc2ccccc2)c1C(=O)NCC1CC1	-52*	21µM*	13µM*	-16%	23µM*	-1%
CCCC(=O)N1CCN(c2ccc(NC(=O)c3cccs3)cc2Cl)CC1	-84*	-16%	-25%	-4%	7.3µM*	2%
CC(=O)C(Cc1ccccc1)NC(=O)CN1CCN(Cc2ccccc2)CC1 (stereo not given)	-9	-24%	-16%	6%	0%	-18%
Cc1cc(C)nc(NC(=O)CSc2nccc(C)n2)n1	6	-8%	-3%	5%	-16%	30%
COc1cc(/C=N/NC(=O)Cc2csc(N3CCOCC3)n2)cc(OC)c1O	-20	-13%	3%	-4%	-4%	1%
N/C(=N\c1nc2c(c(=O)[nH]1)CCC2)Nc1ccccc1	-1	-11%	-7%	20%	?	?
O=C(Nc1ccc(C(=O)OCc2cc(=O)n3c4c(sc3n2)CCCC4)cc1)c1ccc(F)cc1	nt	-19%	-24%	nt	nt	nt
CN(C)CCCN(C(=O)c1ccc(S(=O)(=O)N2CCCC2)cc1)c1nc2ccc(Br)cc2s1	-52*	21µM*	23µM*	21µM*	4%	23µM*
O=C(Nc1cccc(C(F)(F)F)c1)C1CC(=O)N(Cc2ccco2)C1 (stereo not given)	14	-15%	0%	14%	nt	15%
Cc1cc(C)c(C)c(S(=O)(=O)NCC(=O)Nc2ccc(F)cc2)c1C	0	-29%	?	?	?	?

From PubChem
